An excerpt weighted towards active compounds, which were near 15% of everything screened.
Sm TGR inh: qHTS Assay for the Inhibitors of Schistosoma Mansoni Peroxiredoxins | AID 485364, 2010 | Schistosoma mansoni thioredoxin glutathione reductase (TGR), Q962Y6 | purified TGR, DTNB reduction, TNB absorbance 405 nm | Potency, µM (highest dose often 114 µM), hits mostly inhibitors | 3% of 360,000 active; note: nearly all actives have a fitted effect of over 60% in size
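First, TGR (20 nM dispensed) and NADPH were mixed with compound. Second, a 15 min room-temperature incubation followed. Third, further NADPH and then DTNB were added to start the reaction. Finally, TNB absorbance was monitored kinetically.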
Pf growth 96h: Primary qHTS for delayed death inhibitors of the malarial parasite plastid, 96 hour incubation. Potency, µM (top dose mostly 28.7 µM), actives largely listed as inhibitors. 6.9% of 320,000 active. P. falciparum luciferase reporter growth, 96 h
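96 h incubation, 37 C, 5% CO2, of luciferase-reporter P. falciparum-infected RBCs (2% hematocrit, 0.05% parasitemia final) with test compounds; endpoint luminescence.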
Pf growth 48h: Primary qHTS for delayed death inhibitors of the malarial parasite plastid, 48 hour incubation; P. falciparum luciferase growth in erythrocytes, 48 h; Potency, µM (highest dose often 28.7 µM), hits mostly inhibitors; AID 504832, 2011; 5.9% of 310,000 active
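Erythrocytes infected with P. falciparum carrying an integrated firefly luciferase reporter (2% hematocrit, 0.1% parasitemia final) were exposed to compounds in RPMI 1640 with 0.5% Albumax at 37 C, 5% CO2. Growth inhibition was scored as reduced luminescence.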
SARS PLpro yeast: qHTS of Yeast-based Assay for SARS-CoV PLP | S. cerevisiae expressing SARS-CoV PLpro, growth rescue | Potency, µM (series often up to 32.9 µM), most hits filed as activators | 0.19% of 330,000 active; calls by dose curve; note: nearly all actives have a fitted effect of over 55% in size
HCMV antiviral: qHTS Assay for inhibitors of the human cytomegalovirus (HCMV). HFF cells, HCMV-luciferase reporter, 72 h; hits give low values. activity change, negative = inhibition, % at 57.5 µM. 4.5% of 410,000 active. AID 1259415, 2018; in the data active = activity change below about -60%; inconclusive = no clear call, values can overlap the other calls; inactive = above about -39%
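Two-dose cell screen: HFF monolayers treated with compounds and infected with luciferase-expressing HCMV at 1 PFU/cell, 72 h at 37C, then lysed for luciferase measurement.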
HCV inh: qHTS Assay for Inhibitors of Hepatitis C Virus (HCV); Huh7.5.1 HCVcc-Cre infection, luciferase reporter, 44 h; Potency, µM (top dose mostly 41.8 µM), usual class: inhibitors; AID 651820, 2012; 3.4% of 340,000 active
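Antiviral activity was scored by luciferase reporter output from cells infected with HCVcc-Cre (~0.5 moi) in presence of compound, 44 h infection period, cells seeded 1,000/well 4 h prior.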
Numbers stand for hits; n = inactive; u = inconclusive; x = not tested or not shown; [ ] = dose if it differs, or a comment. Unless noted, calls come from the whole dose curve; as a rule, active = well fitted curve in the direction sought with a large enough effect; inconclusive = small, poorly fitted or top-dose-only effect, or another doubt; inactive = no such curve, though single readings can be large; an effect the other way counts as inactive or inconclusive.

SMILES	Sm TGR inh	Pf growth 96h	Pf growth 48h	SARS PLpro yeast	HCMV antiviral	HCV inh
CN(Cc1ccccc1)C(=O)Nc1c(Cl)cccc1Cl	x	x	x	x	n	x
CC(NC(c1ccccc1)c1ccccc1)C(=O)N1CCCc2ccccc21 (stereo not drawn)	n	10µM	10µM	n	n	n
Cc1cc(Oc2c(C(F)(F)F)oc3c(CN4CCC(C)CC4)c(O)ccc3c2=O)cc(C)c1Cl	n	x	x	x	n	x
COc1cccc(NC(=O)CSc2nc(O)c(C/C=C/c3ccccc3)c(=O)[nH]2)c1	n	x	x	x	n	x
Cc1sc[n+](CC(=O)c2ccc(Br)cc2)c1C	n	n	n	n	n	n
O=C(c1cccs1)N1CCCN(c2ncnc3scc(-c4ccccc4)c23)CC1	n	10µM	5.9µM	n	n	u
COc1ccc(OC)c(NC(=O)Cn2c(=O)n(-c3ccc(Cl)cc3)c(=O)c3c(C)c(C)sc32)c1	n	x	x	x	n	x
Cc1ccc(-c2cnc(C(O)c3cc(C)cc(C)c3)[nH]2)cc1 (stereo not drawn)	x	x	x	x	n	x
CCCSc1ccc([C@@H]2[C@@H]3C(=O)N(CC)C(=O)[C@@H]3[C@]3(C(=O)OC)CCCCN23)cc1OC	x	x	x	n	n	n
C[C@H](CO)N1C[C@H](C)[C@@H](CN(C)S(=O)(=O)c2ccccc2)Oc2ccc(NC(=O)C3CC3)cc2C1=O	x	x	x	n	n	n
CCCCN(CCCC)CC(O)COc1ccccc1Br (stereo not drawn)	n	n	4.1µM	n	n	u
COc1ccc(C2=C(N3CCN(c4cc(C)ccc4C)CC3)c3ccccc3C2=O)cc1	n	x	x	x	n	x
Cc1ccc(OCC(=O)N(c2ccccn2)C2CCCCC2)c(C)c1	n	7.4µM	u	n	n	n
CCc1ccc(OCc2ccc(C(=O)O)o2)cc1	35µM	n	n	n	n	n
CN(C)C(=O)c1cccc(-c2cnc3c(NC=O)cc(-c4ccccc4F)cn23)c1	x	x	x	x	n	x
Oc1ccc(C[C@H]2CN([C@@H](Cc3ccccc3)CN3CCC[C@@H]3CN3C(=S)NC[C@@H]3Cc3ccccc3)C(=S)N2CC2CCCCC2)cc1	x	x	x	x	n	x
O=C(CSc1nnc(-c2ccccc2Cl)o1)N1CCOCC1	n	n	n	n	n	n
COc1ccc(N2CC(C(=O)Nc3cc(C(F)(F)F)ccc3N3CCCC3)CC2=O)c(OC)c1 (stereo not drawn)	n	n	u	n	u	u
O=S(=O)(c1cccs1)N1CCN(c2ccc(O)cc2)CC1	n	u	u	n	u	u
O=C(C1CCCN(c2ncnc3c2nc2n3CCCCC2)C1)N1CCN(c2cccc(Cl)c2)CC1 (stereo not drawn)	n	u	13.1µM	n	n	u
COc1ccccc1OCCNC(=O)CCC(=O)N1CCOCC1	n	n	n	n	n	n
O=C(COc1coc(CN2CCCc3ccccc32)cc1=O)Nc1cccc([N+](=O)[O-])c1	n	6.6µM	u	n	n	u
O=C(Oc1c(-c2ccccc2)c(=O)n2c3c(cccc13)CC2)c1ccccc1	n	u	n	n	n	n
C=CCN1C(=O)NC(c2ccc(OC)cc2)(C(F)(F)F)S/C1=C(\C#N)c1nnc(N2CCOCC2)n1-c1ccccc1 (stereo not drawn)	n	u	n	n	n	n
O=C(CN1C(=O)CC(c2ccc(F)cc2)=Nc2ccccc21)NCc1ccccc1Cl	n	x	x	x	-63.8	x
COc1ccc(OC)c(N)c1	n	17µM	9.3µM	n	n	n
CNc1ccccc1C(=O)OC(C)C(=O)Nc1ccc(Cl)cn1 (stereo not drawn)	n	u	n	n	-98	u
CCc1cccc(C)c1NC(=O)CN1C(=O)C2(SCC(=O)N2c2cccc(F)c2)c2ccccc21 (stereo not drawn)	n	x	x	x	n	x

Assay outcomes from PubChem.
